Among the data in PubChem BioAssay AID504333 (National Center for Advancing Translational Sciences (NCATS), 2011) are Potency values, retold here.

The whole screen tested about 360,000 compounds, of which about 16,000 (4.4%) were called active. Entries that show only a call come without a potency. Another 9% or so got no clear call; they are omitted. This is one part of a sample in which actives are shown more often than they occur. Calls follow the shape of the dose curve; as a rule, active = well fitted inhibition curve with a large enough effect; inconclusive = small, poorly fitted or top-dose-only effect; inactive = no such curve, though single readings can be large or run the other way.
Potency is read from the fitted curve at half-maximal effect.

The target in the assay is Bromodomain adjacent to zinc finger domain protein 2B (Homo sapiens) (UniProt Q9UIF8). The assay is described as follows: qHTS Assay for Inhibitors of BAZ2B. Also: nearly all actives have a fitted effect of over 60% in size. The following applies: AlphaScreen BAZ2B-H3K14Ac peptide displacement; series mostly up to 114 µM. In outline: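 Multi-concentration screen (max 110 uM) measuring displacement of acetylated histone H3 peptide from BAZ2B by AlphaScreen, using 50 nM protein, 50 nM peptide and 10 ug/mL streptavidin donor plus Ni-chelate acceptor beads.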
Bromodomain adjacent to zinc finger domain protein 2B (Homo sapiens), sequence (Q9UIF8 whole entry, looked up, the tested form may be a part): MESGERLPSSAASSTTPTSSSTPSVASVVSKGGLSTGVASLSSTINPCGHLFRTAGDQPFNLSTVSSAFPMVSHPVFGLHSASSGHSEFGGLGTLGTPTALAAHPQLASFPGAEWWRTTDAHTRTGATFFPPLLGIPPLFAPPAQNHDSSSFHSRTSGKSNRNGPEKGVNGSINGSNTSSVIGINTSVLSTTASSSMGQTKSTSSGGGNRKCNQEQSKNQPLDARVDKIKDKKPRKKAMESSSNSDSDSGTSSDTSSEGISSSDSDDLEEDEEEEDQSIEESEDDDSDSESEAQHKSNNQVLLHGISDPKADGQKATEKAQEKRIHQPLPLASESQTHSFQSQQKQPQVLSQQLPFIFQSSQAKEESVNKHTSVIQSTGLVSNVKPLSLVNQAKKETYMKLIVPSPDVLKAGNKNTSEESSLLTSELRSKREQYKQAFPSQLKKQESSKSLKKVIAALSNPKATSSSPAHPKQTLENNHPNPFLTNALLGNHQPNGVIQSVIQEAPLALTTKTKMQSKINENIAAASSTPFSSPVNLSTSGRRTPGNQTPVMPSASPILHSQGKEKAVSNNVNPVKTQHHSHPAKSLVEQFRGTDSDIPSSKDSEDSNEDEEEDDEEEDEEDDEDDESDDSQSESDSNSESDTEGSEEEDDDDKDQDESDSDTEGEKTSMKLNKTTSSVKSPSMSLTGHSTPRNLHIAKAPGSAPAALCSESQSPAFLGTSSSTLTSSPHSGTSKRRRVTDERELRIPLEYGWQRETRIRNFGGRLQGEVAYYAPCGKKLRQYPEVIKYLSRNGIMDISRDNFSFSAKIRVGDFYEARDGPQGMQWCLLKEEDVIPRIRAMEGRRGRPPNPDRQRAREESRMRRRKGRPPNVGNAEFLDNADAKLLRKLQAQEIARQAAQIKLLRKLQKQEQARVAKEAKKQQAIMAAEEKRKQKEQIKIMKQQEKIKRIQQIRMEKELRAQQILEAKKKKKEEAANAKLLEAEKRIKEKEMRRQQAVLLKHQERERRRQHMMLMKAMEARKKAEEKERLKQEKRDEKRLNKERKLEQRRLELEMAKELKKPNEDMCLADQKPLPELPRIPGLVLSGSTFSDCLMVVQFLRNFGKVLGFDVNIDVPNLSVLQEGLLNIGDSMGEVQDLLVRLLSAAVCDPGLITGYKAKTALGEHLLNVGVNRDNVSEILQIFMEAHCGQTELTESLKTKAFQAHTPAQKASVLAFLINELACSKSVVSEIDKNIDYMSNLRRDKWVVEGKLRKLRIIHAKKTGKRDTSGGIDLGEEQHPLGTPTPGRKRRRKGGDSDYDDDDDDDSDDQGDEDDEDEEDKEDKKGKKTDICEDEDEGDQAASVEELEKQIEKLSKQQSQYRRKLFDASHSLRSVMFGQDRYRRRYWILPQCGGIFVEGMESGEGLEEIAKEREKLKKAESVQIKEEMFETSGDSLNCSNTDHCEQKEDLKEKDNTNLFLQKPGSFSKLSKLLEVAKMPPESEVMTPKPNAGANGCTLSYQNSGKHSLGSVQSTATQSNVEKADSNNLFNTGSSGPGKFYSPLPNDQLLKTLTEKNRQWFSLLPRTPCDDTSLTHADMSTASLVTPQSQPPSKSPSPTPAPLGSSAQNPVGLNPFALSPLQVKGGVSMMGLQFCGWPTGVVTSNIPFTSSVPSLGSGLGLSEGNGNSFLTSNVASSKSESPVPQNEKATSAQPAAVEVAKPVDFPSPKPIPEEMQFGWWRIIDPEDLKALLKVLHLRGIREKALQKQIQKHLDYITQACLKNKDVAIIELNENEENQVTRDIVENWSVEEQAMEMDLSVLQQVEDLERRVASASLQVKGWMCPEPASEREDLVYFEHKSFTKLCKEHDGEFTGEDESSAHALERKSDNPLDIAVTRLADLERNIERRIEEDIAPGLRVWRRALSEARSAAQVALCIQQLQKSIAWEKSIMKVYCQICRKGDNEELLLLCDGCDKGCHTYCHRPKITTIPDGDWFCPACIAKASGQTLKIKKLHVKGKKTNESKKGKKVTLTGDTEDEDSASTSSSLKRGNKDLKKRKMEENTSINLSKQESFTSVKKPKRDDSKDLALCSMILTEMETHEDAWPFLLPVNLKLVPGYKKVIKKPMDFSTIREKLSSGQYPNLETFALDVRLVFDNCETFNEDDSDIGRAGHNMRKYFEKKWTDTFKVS
With `Cc1noc2ncnc(NCc3ccccc3Cl)c12`, the Potency entry was “inactive”. As for `COc1ccc(Cn2c(C(=O)O)c(CNCc3cccc(OC)c3)c3ccc(C)cc32)cc1`, the Potency result is “inactive”. The value for `O=C(Nc1nnc(C2CC(=O)N(c3ccc(Cl)cc3)C2)s1)c1ccco1` (stereo not given) was “inactive”. With `Cc1nc2c(-c3ccccc3)c(C)nn2c(C)c1CCC(=O)NCCc1ccccc1`, the Potency entry is “inactive”.

In the case of `COc1ccccc1CNc1ccc(-c2nc(-c3ccccc3C)no2)cc1[N+](=O)[O-]`, the Potency result was “inactive”. The value for `Cc1csc(Nc2ccc(Cl)cc2)[n+]1-c1ccc(Cl)cc1` was 12.6 µM (active); that for `S=c1[nH]nc(-c2ccncc2)n1/N=C/c1ccccc1Cl` was “inactive”; that for `CC1CCN(c2nc3ccc(C(=O)N4CCN(c5ccccc5)CC4)cc3s2)CC1` was “inactive”. As for `O=C(O)c1ccc(/C=N/NC(=O)c2ccc(Br)cc2)cc1`, the Potency entry was “inactive”.

In the case of `O=C(CNC(=O)C1COc2ccccc2O1)N/N=C/c1cc(Br)c(O)c(Br)c1` (stereo not given), the Potency entry is “inactive”. As to `COc1cc(C(=O)N(Cc2ccc(N(C)C)cc2)C2CCS(=O)(=O)C2)cc(OC)c1OC` (stereo not given), the Potency result is “inactive”.

Take `COc1ccc2c(c1)C(C)=CC(C)(C)N2C(=O)Nc1ccccc1`: the Potency was 50.1 µM (active). Next, `CCCN(CCC)C(=O)Cn1c(=O)n(-c2ccc(Cl)cc2)c(=O)c2c3c(sc21)CCCCC3`: “inactive”. Next, `CC(=O)Nc1cc(C(=O)NCc2ccc(F)cc2Cl)ccc1Sc1ccc(Cl)cc1`: “inactive”; `N#Cc1nc(-c2cccc3ccccc23)oc1N`: “inactive”; `CCc1ccc(NC(=O)c2cc3c(=O)n(Cc4cccnc4)ccc3nc2C)cc1`: “inactive”.

In the case of `O=C(c1cc2c(s1)CCC2)N1CCN(c2ccccc2)CC1`, the Potency is 56.2 µM (active). `CCOc1ccccc1CNC(=O)C1CCCN(S(=O)(=O)c2ccc3c(ccn3C)c2)C1` (stereo not given): the Potency result is “inactive”. The value for `Cc1ccc(C(=O)O)cc1-c1ccc(/C=C2\SC(=O)N(CC(=O)Nc3ccc4c(c3)OCO4)C2=O)o1` was 11.2 µM (active); that for `CCCN1CN=C(NS(=O)(=O)c2ccc(NC(C)=O)cc2)NC1` was “inactive”.

As for `CCn1c(=O)cc(OCC(=O)Nc2cc(Cl)c(OC)cc2OC)c2ccccc21`, the Potency result is “inactive”.

As for `COC(=O)CC1Oc2ccccc2-n2cc(-c3ccccc3)nc21` (stereo not given), the Potency result is “inactive”.

`COc1ccc(C(=O)/C=C/c2ccc(OC3CSC3)cc2)cc1`: the Potency entry was “inactive”. The value for `Cn1cc(Cl)c(C(=O)NNC(=S)Nc2cccc(Cl)c2)n1` was “inactive”. Next, `Cc1ccc(N2CC(C(=O)Nc3ccc(N(C)C)cc3)CC2=O)cc1Cl` (stereo not given): “inactive”.

In the case of `CCn1c(SCC(=O)NC2CC2)nnc1-c1ccncc1`, the Potency result is “inactive”. The value for `CC(CNC(=O)c1nnc(Cc2cccc(F)c2)o1)c1ccccc1` (stereo not given) was “inactive”.

Take `O=C(CC1Oc2ccc(Cl)cc2NC1=O)NCc1ccccc1` (stereo not given): the Potency result is “inactive”.

As to `O=C(NCCCO)c1nn(-c2ccc(Cl)cc2)nc1CO`, the Potency entry was “inactive”. The value for `Cc1ccc(NC(=O)Nc2ccccc2)c(Br)c1` was “inactive”; that for `COc1ccc(NS(=O)(=O)c2cc(NC(=O)/C=C/c3cc(OC)c(OC)c(OC)c3)ccc2N2CCCCC2)cc1` was “inactive”.

Turning to `Cc1ccsc1CN(C(=O)c1oc2ccc(Br)cc2c1C)C1CCS(=O)(=O)C1` (stereo not given), the Potency entry is “inactive”. Next, `Nc1ccc(-c2nnc(-c3ccccc3)o2)cc1`: “inactive”.

As to `COC(=O)c1cc2occc2n1Cc1nc(-c2ccc(C)cc2)oc1C`, the Potency result is “inactive”. The value for `CC1=Nc2cc(C(=O)N3CCC(C)CC3)ccc2Sc2ccc(Cl)cc21` was “inactive”; that for `O=C(CN1C(=O)COc2ccccc21)Nc1ccc(F)cc1` was 28.2 µM (active). Take `COc1ccc(CNC(=O)c2cc3c(s2)-c2ccccc2OC3)cc1`: the Potency result is “inactive”. Next, `COC(=O)C1=CN(Cc2ccc(OC)cc2)C=C(C(=O)OC)C1c1ccc(O)c(OC)c1`: “inactive”; `Cc1cnc(NC(=O)C2CCCC2)s1`: “inactive”; `O=C(O)c1ccc(N/N=C/c2cn(-c3ccccc3)nc2-c2cccs2)cc1`: 79.4 µM (active). The value for `C#CC(CCN1CCCCC1)(OC)c1ccccc1` (stereo not given) was “inactive”.

`Cc1cccc(N2CCN(c3ccc(C(=O)O)cc3NC(=O)c3ccccc3F)CC2C)c1` (stereo not given): the Potency was 56.2 µM (active).

Take `O=C(NCCN1C(=O)C2C3C=CC(C3)C2C1=O)Nc1ccccn1` (stereo not given): the Potency result was “inactive”.

Take `CCOc1ccccc1CNC(=O)c1cnc2c(-c3ccc(OCC)c(OCC)c3)c(C)nn2c1C`: the Potency entry is “inactive”. Turning to `Cc1ccc(NC(=O)CSc2nc3c([nH]c4ccccc43)c(=O)n2-c2ccccc2)cc1Cl`, the Potency entry was “inactive”. The value for `Cn1cccc1/C=C1\SC(=O)N(CC(=O)Nc2ccc(F)cc2)C1=O` was “inactive”; that for `COc1cccc(CNC(=O)C(=O)NCC(c2cccs2)S(=O)(=O)c2ccccc2)c1` (stereo not given) was “inactive”. Next, `Cc1ccc(OCCCCN2CCCCC2)c(Br)c1`: 50.1 µM (active); `Cc1cc(NC(=O)C2CCC(CNS(=O)(=O)c3ccc(Br)s3)CC2)ccc1Br` (stereo not given): “inactive”. As to `CCCC(=O)N1CCN(c2nc3c(OC)ccc(C)c3s2)CC1`, the Potency entry was “inactive”.

Consider `CCc1ccc(CNC(=O)c2cc3c(=O)n(CC)c4ccccc4c3s2)cc1`, for which the Potency entry is “inactive”. Next, `CCN1CCN(C(c2cccnc2)c2cc(Cl)c3cccnc3c2O)CC1` (stereo not given): 11.2 µM (active); `COc1cc(NS(=O)(=O)c2ccc3c(c2)OCC(C(=O)N2CCCC2)O3)cc(OC)c1` (stereo not given): “inactive”.

In the case of `O=C(CC1C(=O)N(c2ccccc2)C(=O)N1CCc1cccs1)Nc1ccc(F)cc1` (stereo not given), the Potency entry is “inactive”. Next, `CCOC(=O)c1ccc(NC(=O)CC2C(=O)N(c3cccc(OC)c3)C(=O)N2C2CCCCC2)cc1` (stereo not given): “inactive”; `CCOC(=O)CNC(=O)N1c2ccccc2Sc2ccccc21`: “inactive”.

Regarding `Cc1ccc(-c2cn3c(n2)sc2cc(C(=O)NCc4cccs4)ccc23)c(C)c1`, the Potency entry was “inactive”. The value for `COc1cccc(OCCCN2CCCCCC2)c1` was 56.2 µM (active); that for `COC(=O)Cc1ccc(NC(=S)NCc2ccccc2)cc1` was “inactive”. Next, `O=S(=O)(c1ccc(Cl)cc1)c1nnn2c1nc(NC1CCCC1)c1sccc12`: “inactive”. The value for `CCOC(=O)C1CCCN(CC(=O)Nc2cc(C)c3c(=O)oc4ccccc4c3n2)C1` (stereo not given) was “inactive”. For the compound `COc1ccc(NC(=O)CSc2nccn2C2CCCC2)cc1OC`, the Potency result is “inactive”.

As to `COCCNC(=O)c1ccc2c(c1)N=C(C)c1cc(C)ccc1S2`, the Potency entry was “inactive”. The value for `CCOc1cccc(C(=O)Nc2nnc(S(=O)(=O)N(C)c3ccc(C)cc3)s2)c1` was “inactive”; that for `COCCNC(=S)N1CCN(C)CC1` was 39.8 µM (active).
